From PubChem BioAssay AID1159580 (chemical genetic matrix, 2015)
“And” between values parts separate entries of the source, which are not always exact repeats. Equal values may be shown once. Among all 5,500 compounds or so, about 2,000 (36%) were called active. Not shown: some 18% with an inconclusive outcome. Rule as the data show it: active = normalized growth mostly below about 0.91 (no sharp cut-off); inconclusive = no clear call, values can overlap the other calls; inactive = mostly above about 0.92. Some of the results follow.

Experiment: chemical genetic growth profiling, strain panel (AID 1159580);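 also: tested at 20 µM; growth read once vehicle control cultures reached saturation at 30 °C; 1 = growth at the plate median or of vehicle wells; lower values mean less growth of the strain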
Settings: growth OD

Measured: normalized growth

COc1ccc(C(=O)O)cc1OC
inactive: S. cerevisiae deletion strains, locus YAL013W, strain DEP1, stronger effect = lower value 1.02 | S. cerevisiae deletion strains, locus YAL021C, strain ccr4, stronger effect = lower value 0.981 | S. cerevisiae deletion strains, locus YAL026C, strain drs2, stronger effect = lower value 0.996 | S. cerevisiae deletion strains, locus YAL030W, strain snc1, stronger effect = lower value 0.995 | S. cerevisiae deletion strains, locus YBL061C, strain skt5, stronger effect = lower value 1 | S. cerevisiae deletion strains, locus YBR009C, strain hhf1, stronger effect = lower value 1.01 | S. cerevisiae deletion strains, locus YBR021W, strain FUR4, stronger effect = lower value 1.02 | S. cerevisiae deletion strains, locus YBR023C, strain chs3, stronger effect = lower value 1.01 | S. cerevisiae deletion strains, locus YBR171W, strain sec66, stronger effect = lower value 0.996 | S. cerevisiae deletion strains, locus YBR229C, strain ROT2, stronger effect = lower value 1 | S. cerevisiae deletion strains, locus YBR231C, strain swc5, stronger effect = lower value 0.996 | S. cerevisiae deletion strains, locus YBR279W, strain paf1, stronger effect = lower value 0.997 | S. cerevisiae deletion strains, locus YCL011C, strain gbp2, stronger effect = lower value 1 | S. cerevisiae deletion strains, locus YCL016C, strain dcc1, stronger effect = lower value 1 | S. cerevisiae deletion strains, locus YCL029C, strain bik1, stronger effect = lower value 0.992 | S. cerevisiae deletion strains, locus YCL069W, strain vba3, stronger effect = lower value 1 | S. cerevisiae deletion strains, locus YCR088W, strain abp1, stronger effect = lower value 0.996 | S. cerevisiae deletion strains, locus YDL005C, strain med2, stronger effect = lower value 0.996 | S. cerevisiae deletion strains, locus YDL035C, strain GPR1, stronger effect = lower value 1.08 | S. cerevisiae deletion strains, locus YDL040C, strain nat1, stronger effect = lower value 0.997 | S. cerevisiae deletion strains, locus YDL074C, strain BRE1, stronger effect = lower value 1.17 | S. cerevisiae deletion strains, locus YDL101C, strain DUN1, stronger effect = lower value 1 | S. cerevisiae deletion strains, locus YDL185W, strain tfp1, stronger effect = lower value 0.988 | S. cerevisiae deletion strains, locus YDL192W, strain arf1, stronger effect = lower value 1.03 | S. cerevisiae deletion strains, locus YDR001C, strain nth1, stronger effect = lower value 0.994 | S. cerevisiae deletion strains, locus YDR069C, strain doa4, stronger effect = lower value 1.01 | S. cerevisiae deletion strains, locus YDR101C, strain arx1, stronger effect = lower value 1.01 | S. cerevisiae deletion strains, locus YDR137W, strain rgp1, stronger effect = lower value 1.02 | S. cerevisiae deletion strains, locus YDR159W, strain sac3, stronger effect = lower value 0.964 | S. cerevisiae deletion strains, locus YDR162C, strain NBP2, stronger effect = lower value 1.04 | S. cerevisiae deletion strains, locus YDR195W, strain ref2 0.908 | S. cerevisiae deletion strains, locus YDR297W, strain sur2, stronger effect = lower value 1 | S. cerevisiae deletion strains, locus YDR318W, strain mcm21, stronger effect = lower value 1 | S. cerevisiae deletion strains, locus YDR334W, strain swr1, stronger effect = lower value 0.998 | S. cerevisiae deletion strains, locus YDR335W, strain msn5, stronger effect = lower value 1 | S. cerevisiae deletion strains, locus YDR388W, stronger effect = lower value 1 | S. cerevisiae deletion strains, locus YDR392W, strain spt3, stronger effect = lower value 0.984 | S. cerevisiae deletion strains, locus YDR502C, strain sam2, stronger effect = lower value 0.991 | S. cerevisiae deletion strains, locus YEL003W, strain gim4, stronger effect = lower value 0.992 | S. cerevisiae deletion strains, locus YEL037C, strain rad23, stronger effect = lower value 0.989 | S. cerevisiae deletion strains, locus YEL061C, strain CIN8 (second series), stronger effect = lower value 0.998 | S. cerevisiae deletion strains, locus YER015W, strain faa2, stronger effect = lower value 0.992 | S. cerevisiae deletion strains, locus YER016W, strain bim1, stronger effect = lower value 1.01 | S. cerevisiae deletion strains, locus YER110C, stronger effect = lower value 0.978 | S. cerevisiae deletion strains, locus YER111C, strain swi4, stronger effect = lower value 1.01 | S. cerevisiae deletion strains, locus YER155C, strain BEM2 (second series), stronger effect = lower value 0.988 | S. cerevisiae deletion strains, locus YER155C, strain BEM2, stronger effect = lower value 0.994 | S. cerevisiae deletion strains, locus YER167W, strain BCK2, stronger effect = lower value 0.999 | S. cerevisiae deletion strains, locus YFR010W, strain ubp6, stronger effect = lower value 0.993 | S. cerevisiae deletion strains, locus YGL078C, strain dbp3, stronger effect = lower value 0.99 | S. cerevisiae deletion strains, locus YGL086W, strain mad1, stronger effect = lower value 1.01 | S. cerevisiae deletion strains, locus YGL167C, strain pmr1, stronger effect = lower value 0.999 | S. cerevisiae deletion strains, locus YGL173C, strain kem1, stronger effect = lower value 0.998 | S. cerevisiae deletion strains, locus YGL227W, strain vid30, stronger effect = lower value 1.03 | S. cerevisiae deletion strains, locus YGL240W, strain doc1, stronger effect = lower value 0.998 | S. cerevisiae deletion strains, locus YGL248W, strain PDE1, stronger effect = lower value 1.05 | S. cerevisiae deletion strains, locus YGL253W, strain hxk2, stronger effect = lower value 1.01 | S. cerevisiae deletion strains, locus YGR078C, strain PAC10, stronger effect = lower value 1.04 | S. cerevisiae deletion strains, locus YGR135W, strain pre9, stronger effect = lower value 0.988 | S. cerevisiae deletion strains, locus YGR252W, strain gcn5, stronger effect = lower value 1.03 | S. cerevisiae deletion strains, locus YHR013C, strain ard1, stronger effect = lower value 0.978 | S. cerevisiae deletion strains, locus YHR027C, strain rpn1, stronger effect = lower value 1.01 | S. cerevisiae deletion strains, locus YHR030C, strain SLT2, stronger effect = lower value 1 and 0.99 | S. cerevisiae deletion strains, locus YHR079C, strain IRE1 (second series), stronger effect = lower value 0.987 | S. cerevisiae deletion strains, locus YHR079C, strain IRE1, stronger effect = lower value 0.961 | S. cerevisiae deletion strains, locus YHR094C, strain hxt1, stronger effect = lower value 0.972 | S. cerevisiae deletion strains, locus YHR129C, strain ARP1, stronger effect = lower value 1.03 | S. cerevisiae deletion strains, locus YHR142W, strain chs7, stronger effect = lower value 1.01 | S. cerevisiae deletion strains, locus YHR200W, strain rpn10, stronger effect = lower value 0.993 | S. cerevisiae deletion strains, locus YIL066C, strain RNR3, stronger effect = lower value 1.03 | S. cerevisiae deletion strains, locus YIL073C, strain SPO22, stronger effect = lower value 1.02 | S. cerevisiae deletion strains, locus YIL125W, strain kgd1, stronger effect = lower value 0.992 | S. cerevisiae deletion strains, locus YIR030C, strain dcg1, stronger effect = lower value 0.985 | S. cerevisiae deletion strains, locus YJL092W, strain hpr5, stronger effect = lower value 0.985 | S. cerevisiae deletion strains, locus YJL095W, strain BCK1 (second series), stronger effect = lower value 0.985 | S. cerevisiae deletion strains, locus YJL095W, strain BCK1, stronger effect = lower value 1.06 and 0.982 | S. cerevisiae deletion strains, locus YJL115W, strain asf1, stronger effect = lower value 0.995 | S. cerevisiae deletion strains, locus YJL129C, strain trk1, stronger effect = lower value 1.04 | S. cerevisiae deletion strains, locus YJL134W, strain LCB3, stronger effect = lower value 0.995 | S. cerevisiae deletion strains, locus YJL154C, strain vps35, stronger effect = lower value 0.992 | S. cerevisiae deletion strains, locus YJL164C, strain tpk1, stronger effect = lower value 1 | S. cerevisiae deletion strains, locus YJL166W, strain qcr8, stronger effect = lower value 1.01 | S. cerevisiae deletion strains, locus YJL168C, strain set2, stronger effect = lower value 0.993 | S. cerevisiae deletion strains, locus YJL187C, strain SWE1 (second series), stronger effect = lower value 1.02 | S. cerevisiae deletion strains, locus YJR066W, strain TOR1, stronger effect = lower value 0.996 | S. cerevisiae deletion strains, locus YKL009W, strain mrt4, stronger effect = lower value 1.02 | S. cerevisiae deletion strains, locus YKL068W, stronger effect = lower value 0.983 | S. cerevisiae deletion strains, locus YKL085W, strain MDH1 (second series), stronger effect = lower value 0.993 | S. cerevisiae deletion strains, locus YKL085W, strain MDH1, stronger effect = lower value 0.993 | S. cerevisiae deletion strains, locus YKL160W, strain elf1, stronger effect = lower value 1 | S. cerevisiae deletion strains, locus YKR001C, strain vps1, stronger effect = lower value 1.05 | S. cerevisiae deletion strains, locus YKR026C, strain gcn3, stronger effect = lower value 1 | S. cerevisiae deletion strains, locus YKR091W, strain srl3, stronger effect = lower value 0.996 | S. cerevisiae deletion strains, locus YLL001W, strain dnm1, stronger effect = lower value 0.997 | S. cerevisiae deletion strains, locus YLL026W, stronger effect = lower value 0.999 | S. cerevisiae deletion strains, locus YLL041C, strain sdh2, stronger effect = lower value 0.992 | S. cerevisiae deletion strains, locus YLR027C, strain aat2, stronger effect = lower value 1 | S. cerevisiae deletion strains, locus YLR039C, strain RIC1, stronger effect = lower value 1.22 | S. cerevisiae deletion strains, locus YLR058C, strain SHM2, stronger effect = lower value 1.01 | S. cerevisiae deletion strains, locus YLR102C, strain apc9, stronger effect = lower value 0.977 | S. cerevisiae deletion strains, locus YLR113W, strain HOG1, stronger effect = lower value 0.982 | S. cerevisiae deletion strains, locus YLR221C, strain rsa3, stronger effect = lower value 1.02 | S. cerevisiae deletion strains, locus YLR258W, strain gsy2, stronger effect = lower value 1.01 | S. cerevisiae deletion strains, locus YLR262C, strain YPT6 (second series), stronger effect = lower value 1.01 | S. cerevisiae deletion strains, locus YLR262C, strain YPT6, stronger effect = lower value 1.2 | S. cerevisiae deletion strains, locus YLR268W, strain sec22, stronger effect = lower value 1.05 | S. cerevisiae deletion strains, locus YLR320W, strain mms22, stronger effect = lower value 1 | S. cerevisiae deletion strains, locus YLR330W, strain CHS5, stronger effect = lower value 1.01 | S. cerevisiae deletion strains, locus YLR342W, strain FKS1 (second series), stronger effect = lower value 1.07 | S. cerevisiae deletion strains, locus YLR342W, strain FKS1, stronger effect = lower value 1 | S. cerevisiae deletion strains, locus YLR357W, strain rsc2, stronger effect = lower value 0.981 | S. cerevisiae deletion strains, locus YLR370C, strain arc18, stronger effect = lower value 1.01 | S. cerevisiae deletion strains, locus YLR371W, strain rom2, stronger effect = lower value 0.991 | S. cerevisiae deletion strains, locus YLR384C, strain iki3, stronger effect = lower value 1.01 | S. cerevisiae deletion strains, locus YLR418C, strain cdc73, stronger effect = lower value 1.07 | S. cerevisiae deletion strains, locus YML016C, strain PPZ1, stronger effect = lower value 1 | S. cerevisiae deletion strains, locus YML032C, strain rad52, stronger effect = lower value 0.998 | S. cerevisiae deletion strains, locus YML120C, strain ndi1, stronger effect = lower value 1.01 | S. cerevisiae deletion strains, locus YML124C, strain tub3, stronger effect = lower value 0.989 | S. cerevisiae deletion strains, locus YMR058W, strain fet3, stronger effect = lower value 1 | S. cerevisiae deletion strains, locus YMR078C, strain ctf18, stronger effect = lower value 0.982 | S. cerevisiae deletion strains, locus YMR125W, strain sto1, stronger effect = lower value 0.985 | S. cerevisiae deletion strains, locus YMR129W, stronger effect = lower value 0.93 | S. cerevisiae deletion strains, locus YMR205C, strain PFK2, stronger effect = lower value 1 | S. cerevisiae deletion strains, locus YMR223W, strain ubp8, stronger effect = lower value 1 | S. cerevisiae deletion strains, locus YMR231W, strain pep5, stronger effect = lower value 0.989 | S. cerevisiae deletion strains, locus YMR307W, strain GAS1, stronger effect = lower value 1.14 | S. cerevisiae deletion strains, locus YNL067W, strain RPL9B, stronger effect = lower value 1.01 | S. cerevisiae deletion strains, locus YNL071W, strain lat1, stronger effect = lower value 0.99 | S. cerevisiae deletion strains, locus YNL128W, strain TEP1, stronger effect = lower value 1.03 | S. cerevisiae deletion strains, locus YNL183C, strain NPR1, stronger effect = lower value 0.921 | S. cerevisiae deletion strains, locus YNL209W, strain ssb2, stronger effect = lower value 0.985 | S. cerevisiae deletion strains, locus YNL233W, strain BNI4, stronger effect = lower value 1.04 | S. cerevisiae deletion strains, locus YNL248C, strain rpa49, stronger effect = lower value 1 | S. cerevisiae deletion strains, locus YNL250W, strain rad50, stronger effect = lower value 0.952 | S. cerevisiae deletion strains, locus YNL271C, strain bni1, stronger effect = lower value 0.994 | S. cerevisiae deletion strains, locus YNL298W, strain CLA4, stronger effect = lower value 0.997 | S. cerevisiae deletion strains, locus YNL307C, strain MCK1, stronger effect = lower value 0.975 | S. cerevisiae deletion strains, locus YNL322C, strain KRE1 (second series), stronger effect = lower value 0.986 | S. cerevisiae deletion strains, locus YNR049C, strain mso1, stronger effect = lower value 0.987 | S. cerevisiae deletion strains, locus YNR052C, strain pop2, stronger effect = lower value 0.969 | S. cerevisiae deletion strains, locus YOL006C, strain TOP1, stronger effect = lower value 1.36 | S. cerevisiae deletion strains, locus YOL012C, strain htz1 0.898 | S. cerevisiae deletion strains, locus YOL147C, strain pex11, stronger effect = lower value 0.997 | S. cerevisiae deletion strains, locus YOR001W, strain rrp6, stronger effect = lower value 1.02 | S. cerevisiae deletion strains, locus YOR061W, strain CKA2, stronger effect = lower value 1.01 | S. cerevisiae deletion strains, locus YOR069W, strain VPS5, stronger effect = lower value 0.996 | S. cerevisiae deletion strains, locus YOR070C, strain gyp1, stronger effect = lower value 1 | S. cerevisiae deletion strains, locus YOR080W, strain dia2, stronger effect = lower value 0.996 | S. cerevisiae deletion strains, locus YOR083W, strain WHI5, stronger effect = lower value 0.996 | S. cerevisiae deletion strains, locus YOR106W, strain vam3, stronger effect = lower value 1.02 | S. cerevisiae deletion strains, locus YOR136W, strain idh2, stronger effect = lower value 0.995 | S. cerevisiae deletion strains, locus YOR144C, strain elg1, stronger effect = lower value 0.978 | S. cerevisiae deletion strains, locus YOR184W, strain ser1, stronger effect = lower value 1.07 | S. cerevisiae deletion strains, locus YOR231W, strain MKK1, stronger effect = lower value 0.979 | S. cerevisiae deletion strains, locus YOR265W, strain rbl2, stronger effect = lower value 0.995 | S. cerevisiae deletion strains, locus YOR270C, strain vph1, stronger effect = lower value 1.02 | S. cerevisiae deletion strains, locus YOR290C, strain snf2, stronger effect = lower value 1.02 | S. cerevisiae deletion strains, locus YOR316C, strain cot1, stronger effect = lower value 1.01 | S. cerevisiae deletion strains, locus YPL051W, strain arl3, stronger effect = lower value 0.993 | S. cerevisiae deletion strains, locus YPL078C, strain atp4, stronger effect = lower value 1 | S. cerevisiae deletion strains, locus YPL106C, strain sse1, stronger effect = lower value 0.975 | S. cerevisiae deletion strains, locus YPL240C, strain hsp82, stronger effect = lower value 1 | S. cerevisiae deletion strains, locus YPL256C, strain CLN2, stronger effect = lower value 0.973 | S. cerevisiae deletion strains, locus YPR119W, strain clb2, stronger effect = lower value 1 | S. cerevisiae deletion strains, locus YPR141C, strain kar3, stronger effect = lower value 0.976 | S. cerevisiae deletion strains, locus YPR163C, strain tif3, stronger effect = lower value 1.01 | S. cerevisiae deletion strains, locus YPR167C, strain met16, stronger effect = lower value 1.02 | S. cerevisiae deletion strains, strain wtn01, stronger effect = lower value 1.01 | S. cerevisiae strains, strain wild type, stronger effect = lower value 1.06
